Values joined by “and” are separate entries in the source; they are usually repeats but may differ in a detail not shown here. Equal values may be shown once. Results filed as inconclusive are left out. A call without a number means that no potency is given here. A structure can be active in one record and inactive in another. Active and inactive are the calls of the source. Unless noted, calls follow the shape of the dose curve; as a rule, active = well fitted curve in the direction sought with a large enough effect in the repeat runs; inconclusive = weak or mixed curves; inactive = no such curve, though single readings can be large; an effect the other way counts as inactive or inconclusive.
Assays:
[1] = A CellTox Green Cytotoxicity Assay to monitor cytotoxicity in HepG2 cells - 8 hour (AID 1224890); also: nearly all actives have a fitted effect of over 45% in size; also: potency is read from the fitted curve at half-maximal effect
Procedure, shortened: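 Continuous culture of HepG2 cells with a membrane-impermeant DNA dye; rising fluorescence marks dead cells. Compound exposure lasted up to 40 h at 37 C, with reads every 8 h from 0 h.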

[2] = qHTS assay to identify small molecule antagonists of the estrogen receptor alpha (ER-alpha) signaling pathway using the BG1 cell line in the presence of 0.1 nM 17-beta-estradiol - cell viability counter screen (AID 1259241); also: nearly all actives have a fitted effect of over 40% in size
Procedure, shortened: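 Following 5 days in phenol red-free medium with charcoal-stripped serum, VM7Luc4E2 cells received test compounds alongside 0.1 nM 17beta-estradiol (final) at 37C for 22 hr. Live cells were then quantified via protease-substrate fluorescence.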

[3] = qHTS assay to identify small molecule antagonists of the androgen receptor (AR) signaling pathway using the MDA cell line in the presence of 0.5 nM R1881 - cell viability counter screen (AID 1259242); also: nearly all actives have a fitted effect of over 45% in size
Procedure, shortened: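 Fluorescence from CellTiter-Fluor, which reports protease activity of live cells, was read 30 min after reagent addition to MDA-kb2 cells that had been incubated 16 hr with compound and 0.5 nM R1881.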

[4] = molecular target: Estrogen receptor (Homo sapiens) (UniProt P03372); experiment: qHTS assay to identify small molecule antagonists of the estrogen receptor alpha (ER-alpha) signaling pathway using the BG1 cell line in the presence of 0.1 nM 17-beta-estradiol (AID 1259244); also: nearly all actives have a fitted effect of over 50% in size; also: potency is read from the fitted curve at half-maximal effect
Procedure, shortened: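 Quantitative high-throughput screen in VM7Luc4E2 cells: compound plus 0.1 nM E2 (final), 22 h, 37C, 5% CO2; ONE-Glo added, 30 min room temperature, luminescence measured.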

[5] = qHTS assay to identify small molecule phospholipidosis (PLD) inducers (AID 1259344; active = well fitted curve in the direction sought with a large enough effect; an effect the other way counts as inactive or inconclusive)
Procedure, shortened: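 Phospholipidosis is scored by imaging LipidTOX-stained pits in HepG2 cells exposed to compound for 24 h at 37 C; pit counts and integrated intensities per well and per cell serve as outputs.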

[6] = qHTS assay to identify small molecule HDAC inhibitors - cell viability counter screen (AID 1259365); also: series mostly up to about 92 µM; nearly all actives have a fitted effect of over 50% in size
Procedure, shortened: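 HCT-116 wild-type, overnight attachment; 2hr drug exposure, 37C; CellTiter-Glo luminescent ATP readout after 30min RT.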

[7] = qHTS assay to identify small molecule agonists of the sonic hedgehog signaling (Shh) pathway - cell viability counter screen (AID 1259366); also: nearly all actives have a fitted effect of over 50% in size; also: potency is read from the fitted curve at half-maximal effect
Procedure, shortened: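 Compounds in DMSO were pin-transferred onto 3T3 Gli1-Luc cells that had settled 4hr; plates then stood 24hr at 37C and 5% CO2. One hour before the end, CellTiter-Fluor was added and fluorescence recorded.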

[8] = qHTS assay to identify small molecule antagonists of the sonic hedgehog signaling (Shh) pathway - cell viability counter screen (AID 1259367); also: nearly all actives have a fitted effect of over 55% in size
Procedure, shortened: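 Cells: 3T3 Gli1-Luc, 2,000/well, 4 hr pre-incubation. Compounds in DMSO, then conditioned medium. Incubation 24 hr, 37C, 5% CO2. CellTiter-Fluor at 23 hr, 1 hr, fluorescence.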

[9] = qHTS assay to identify small molecule agonists of the sonic hedgehog signaling (Shh) pathway (AID 1259368; calls by dose curve;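 also: NIH/3T3-derived 3T3Gli1-Luc cells carrying a stable Gli1-driven firefly luciferase reporter; series mostly up to about 92 µM; nearly all actives have a fitted effect of over 15% in size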)
Procedure, shortened: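 Luminescent signal was taken as a measure of Gli1-controlled luciferase expression in stably transfected NIH/3T3-derived cells that had been treated for 24 hr with compounds delivered in DMSO.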

[10] = qHTS assay to identify small molecule antagonists of the sonic hedgehog signaling (Shh) pathway (AID 1259369; calls by dose curve; also: nearly all actives have a fitted effect of over 45% in size; also: potency is read from the fitted curve at half-maximal effect)
Procedure, shortened: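 Screening used 3T3Gli1-Luc cells at 2,000 per well, compounds delivered in DMSO, and conditioned medium as agonist stimulus; plates incubated 24hr at 37 C and 5% CO2 before a 30min luciferase step.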

[11] = molecular target: Estrogen receptor beta (Homo sapiens) (UniProt Q92731); experiment: qHTS assay to identify small molecule agonists of the estrogen receptor beta (ER-beta) signaling pathway (AID 1259377; active = well fitted activation curve with a large enough effect in the signal ratio in the repeat runs, not every such curve was filed as active; the % refers to the signal ratio)
Procedure, shortened: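 qHTS in ER-beta-UAS-bla HEK293T cells: 6 hr settling, then 16 hr compound at 37C, then LiveBLAzer substrate 2 h at RT before fluorescence reading.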

[12] = molecular target: Estrogen receptor beta (Homo sapiens) (UniProt Q92731); experiment: qHTS assay to identify small molecule antagonists of the estrogen receptor beta (ER-beta) signaling pathway (AID 1259378; active = well fitted inhibition curve with a large enough effect in the signal ratio in the repeat runs, not every such curve was filed as active; the % refers to the signal ratio)
Procedure, shortened: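 Antagonist mode: compounds added to beta-lactamase reporter HEK293T ER-beta-UAS cells stimulated with E2 (1nM final), 16 hr at 37C. LiveBLAzer B/G FRET substrate, 2 hours room temperature, fluorescence read-out.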

[13] = qHTS assay to identify small molecule agonists of the estrogen receptor beta (ER-beta) signaling pathway - cell viability counter screen (AID 1259380); also: nearly all actives have a fitted effect of over 30% in size; also: potency is read from the fitted curve at half-maximal effect
Procedure, shortened: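 Viability of ER-beta-UAS-bla HEK293T cells was determined by CellTiter-Glo luminescence following 16 hr treatment with test compounds at 37C.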

[14] = qHTS assay to identify small molecule antagonists of the estrogen receptor beta (ER-beta) signaling pathway - cell viability counter screen (AID 1259382); also: nearly all actives have a fitted effect of over 55% in size; also: potency is read from the fitted curve at half-maximal effect
Procedure, shortened: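 Tox21 10K library tested in qHTS format on ER-beta-bla HEK293T cells stimulated with 1nM E2; 16 hr treatment at 37C. Same-well CellTiter-Glo luminescence served as the cell viability measure.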

[15] = molecular target: Estrogen receptor (Homo sapiens) (UniProt P03372); experiment: qHTS assay to identify small molecule agonists of the estrogen receptor alpha (ER-alpha) signaling pathway in the presence of an antagonist (AID 1259383; calls by dose curve; also: top concentration of the series differs between compounds; nearly all actives have a fitted effect of over 15% in size)
Procedure, shortened: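 In VM7Luc4E2 cells, 4,000 per well, compounds at 15 concentrations were co-incubated 22hr at 37C with 10.0nM final ICI-182,780. Luminescence from the stably transfected 4×ERE-luciferase reporter was recorded 30min after ONE-Glo addition.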

[16] = qHTS assay to identify small molecule agonists or antagonists of the thyroid stimulating hormone receptor (TSHR) signaling pathway - wild type cell line counter screen (AID 1259384; calls by dose curve)
Procedure, shortened: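 Counter screen in untransfected Hek293: compounds (15-point titration, triplicate) plus phosphodiesterase inhibitor Ro20-1724 added after 18 h plating; 30 min RT. Intracellular cAMP via competitive d2/cryptate immunoassay, 1 h incubation.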

[17] = qHTS assay to identify small molecule HDAC inhibitors (AID 1259364); also: top concentration of the series differs between compounds; nearly all actives have a fitted effect of over 45% in size
Procedure, shortened: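 Endogenous HDAC class I/II activity was measured in wild-type HCT-116 cells by HDAC-Glo luminescence after 2 h compound treatment.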

[18] = qHTS assay to identify small molecule agonists of the androgen receptor (AR) signaling pathway in the presence of an antagonist - cell viability counter screen (AID 1259379);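 also: MDA-kb2 human breast cancer cells carrying an MMTV luciferase reporter; series mostly up to about 92 µM; nearly all actives have a fitted effect of over 25% in size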
Procedure, shortened: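 In MDA-kb2 cells (human breast carcinoma, MMTV-luciferase), compounds at 15 concentrations plus 3.0uM nilutamide; 16 hr, 37C, 0% CO2; CellTiter-Fluor fluorescence read for viability.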

[19] = molecular target: Androgen receptor (Homo sapiens) (UniProt P10275); experiment: qHTS assay to identify small molecule antagonists of the androgen receptor (AR) signaling pathway using the MDA cell line in the presence of 0.5 nM R1881 (AID 1259243); also: nearly all actives have a fitted effect of over 50% in size; also: potency is read from the fitted curve at half-maximal effect
Procedure, shortened: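 Inhibition of R1881 (0.5 nM final) induced reporter signal was measured in human MDA-kb2 cells; note the MMTV promoter also responds to GR. Exposure lasted 16 hr at 37C.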

[20] = molecular target: Androgen receptor (Homo sapiens) (UniProt P10275); experiment: qHTS assay to identify small molecule agonists of the androgen receptor (AR) signaling pathway in the presence of an antagonist (AID 1259381; calls by dose curve; also: nearly all actives have a fitted effect of over 15% in size)
Procedure, shortened: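 Here, 15-concentration compound series were pin-transferred onto MDA-kb2 MMTV-luciferase cells already dosed with nilutamide (3.0uM final). After 16hr at 37C, ONE-Glo was added and luminescence read 30min later at room temperature.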

Chain of Androgen receptor (Homo sapiens) (P10275 whole entry, looked up): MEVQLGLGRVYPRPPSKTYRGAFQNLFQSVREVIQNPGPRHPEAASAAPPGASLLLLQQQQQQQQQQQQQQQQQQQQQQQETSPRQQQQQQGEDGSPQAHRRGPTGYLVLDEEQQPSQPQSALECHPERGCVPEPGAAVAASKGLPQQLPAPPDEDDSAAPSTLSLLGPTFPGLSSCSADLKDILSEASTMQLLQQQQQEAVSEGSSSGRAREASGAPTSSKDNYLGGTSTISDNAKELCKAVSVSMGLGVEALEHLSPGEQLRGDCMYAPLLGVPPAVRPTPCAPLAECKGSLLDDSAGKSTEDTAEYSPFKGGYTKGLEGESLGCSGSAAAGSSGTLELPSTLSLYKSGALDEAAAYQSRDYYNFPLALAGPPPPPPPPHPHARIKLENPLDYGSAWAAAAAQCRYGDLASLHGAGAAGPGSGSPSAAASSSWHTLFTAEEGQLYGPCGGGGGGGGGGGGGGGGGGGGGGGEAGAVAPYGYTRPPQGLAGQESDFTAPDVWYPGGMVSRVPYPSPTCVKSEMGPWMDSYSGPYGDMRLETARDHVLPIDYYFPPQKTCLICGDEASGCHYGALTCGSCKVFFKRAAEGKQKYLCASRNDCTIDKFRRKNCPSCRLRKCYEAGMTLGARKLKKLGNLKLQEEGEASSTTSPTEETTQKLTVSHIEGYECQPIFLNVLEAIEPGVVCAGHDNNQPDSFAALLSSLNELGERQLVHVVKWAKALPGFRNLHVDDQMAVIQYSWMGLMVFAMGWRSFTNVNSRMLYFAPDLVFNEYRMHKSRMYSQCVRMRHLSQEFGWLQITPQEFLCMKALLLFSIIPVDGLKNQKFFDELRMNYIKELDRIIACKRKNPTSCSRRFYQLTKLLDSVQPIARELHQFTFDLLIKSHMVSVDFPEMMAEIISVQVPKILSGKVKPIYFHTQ
Chain of Estrogen receptor beta (Homo sapiens) (Q92731 whole entry, looked up): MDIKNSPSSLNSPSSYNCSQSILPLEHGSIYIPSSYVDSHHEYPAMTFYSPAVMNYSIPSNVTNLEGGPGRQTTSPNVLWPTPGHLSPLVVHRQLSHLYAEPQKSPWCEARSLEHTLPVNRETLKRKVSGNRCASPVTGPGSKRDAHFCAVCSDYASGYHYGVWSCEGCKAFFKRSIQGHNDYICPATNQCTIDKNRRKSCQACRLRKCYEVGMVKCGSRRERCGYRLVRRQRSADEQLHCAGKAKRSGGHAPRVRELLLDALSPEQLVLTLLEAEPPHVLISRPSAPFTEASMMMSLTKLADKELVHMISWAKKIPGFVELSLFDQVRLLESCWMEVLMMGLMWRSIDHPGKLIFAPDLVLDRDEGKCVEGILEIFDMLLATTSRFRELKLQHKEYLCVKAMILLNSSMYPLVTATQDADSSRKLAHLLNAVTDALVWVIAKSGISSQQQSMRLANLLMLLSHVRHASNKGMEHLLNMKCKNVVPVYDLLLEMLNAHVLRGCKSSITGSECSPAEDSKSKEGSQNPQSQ
Chain of Estrogen receptor (Homo sapiens) (P03372 whole entry, looked up): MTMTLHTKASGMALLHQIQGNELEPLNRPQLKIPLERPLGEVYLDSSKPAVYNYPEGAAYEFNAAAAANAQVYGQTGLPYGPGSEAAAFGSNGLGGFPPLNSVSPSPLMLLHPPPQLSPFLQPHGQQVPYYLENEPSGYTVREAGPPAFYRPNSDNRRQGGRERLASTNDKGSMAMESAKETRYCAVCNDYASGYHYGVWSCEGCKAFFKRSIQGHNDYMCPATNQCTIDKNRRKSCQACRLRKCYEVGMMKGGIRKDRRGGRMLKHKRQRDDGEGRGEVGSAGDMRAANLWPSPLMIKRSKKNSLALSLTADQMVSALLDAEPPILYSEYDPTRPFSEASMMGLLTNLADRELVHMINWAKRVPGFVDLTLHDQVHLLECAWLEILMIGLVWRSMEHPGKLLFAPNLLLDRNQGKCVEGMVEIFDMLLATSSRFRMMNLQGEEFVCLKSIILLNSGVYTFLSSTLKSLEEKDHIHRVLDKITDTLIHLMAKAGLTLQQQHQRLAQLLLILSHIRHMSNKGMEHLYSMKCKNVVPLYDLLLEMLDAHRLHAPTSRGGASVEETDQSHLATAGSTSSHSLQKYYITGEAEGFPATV

SMILES	Potency [1]	Potency [2]	Potency [3]	Potency [4]	outcome [5]	outcome [6]	Potency [7]	Potency [8]	Potency [9]	Potency [10]	Potency [11]	Potency [12]	Potency [13]	Potency [14]	Potency [15]	outcome [16]	Potency [17]	Potency [18]	Potency [19]	Potency [20]
CC1(C)C(C=C(Cl)Cl)C1C(=O)OC(C#N)c1cccc(Oc2ccccc2)c1 (configuration not stated)	inactive	inactive	inactive	inactive	inactive	inactive	inactive	inactive	inactive	inactive	inactive	inactive	inactive	inactive	inactive	inactive				
NCc1cccnc1	inactive	inactive	inactive	inactive	inactive	inactive	inactive	inactive	inactive	inactive			inactive	inactive	inactive	inactive	inactive	inactive		
Cc1c(COC(=O)[C@@H]2[C@H](/C=C(\Cl)C(F)(F)F)C2(C)C)cccc1-c1ccccc1	inactive	inactive	inactive	inactive		inactive	inactive	inactive	inactive	inactive	inactive	inactive	inactive	inactive	inactive	inactive	inactive	inactive		
O=C(O)CC[N+](=O)[O-]	inactive	inactive	inactive			inactive	inactive	inactive	inactive	inactive			inactive	inactive				inactive	inactive	inactive
c1cc(OCC2CO2)ccc1Cc1ccc(OCC2CO2)cc1 (configuration not stated)	inactive	inactive	inactive	inactive		inactive	27.3 µM (active)		inactive	19.4 µM (active) and 21.7 µM (active)			48.6 µM (active)	48.8 µM (active) and inactive	inactive	inactive		inactive	inactive	inactive
CCC(C)(C)c1ccc(O)cc1	inactive and 43.6 µM (active)	inactive	inactive	inactive	inactive	inactive	inactive	inactive	inactive	inactive		inactive	inactive	inactive	inactive	inactive	inactive	inactive		
CCCCN(CCCC)N=O	inactive	inactive	inactive	inactive		inactive	inactive	inactive	inactive	inactive	inactive		inactive	inactive	inactive	inactive	inactive			
N#Cc1cc(Br)c(O)c(Br)c1	inactive	inactive	inactive	61.1 µM (active) and 41.7 µM (active)		inactive	inactive	inactive	inactive	15.3 µM (active) and 7.41 µM (active)			inactive	inactive	inactive	inactive	inactive		61.1 µM (active) and 46.8 µM (active)	inactive
Oc1c(Cl)c(Cl)c(Cl)c(Cl)c1Cl	inactive	inactive	inactive	30 µM (active) and 30.6 µM (active)		inactive	inactive	inactive	inactive	inactive			inactive	inactive	inactive	inactive				
O=S(=O)(Oc1ccc(Cl)cc1)c1ccc(Cl)cc1	inactive	inactive	inactive	inactive		inactive	inactive	inactive	inactive	inactive	inactive	inactive	inactive	inactive	inactive	inactive				
CCCCCCCCOC(=O)c1ccccc1C(=O)OCCCCCCCC	inactive	inactive	inactive	inactive	inactive	inactive	inactive	inactive	inactive	inactive	inactive	inactive	inactive	inactive	inactive	inactive	inactive		inactive	inactive
O=P(O)(O)CCCl	inactive	inactive	inactive	inactive		inactive	inactive	inactive	inactive	inactive			inactive	inactive	inactive	inactive		inactive		
COP(=S)(OC)Oc1ccc([N+](=O)[O-])cc1	inactive	inactive	inactive	inactive		inactive	inactive	inactive	inactive	inactive	inactive	inactive	inactive	inactive	inactive	inactive				
Nc1c(Cl)cc([N+](=O)[O-])cc1Cl	inactive	inactive	inactive	inactive and 27.3 µM (active)		inactive	inactive		inactive	inactive	inactive	inactive	61.5 µM (active) and 27.3 µM (active)		inactive		inactive		6.9 µM (active) and 27.3 µM (active)	inactive
COP(=O)(OC)OC	inactive	inactive	inactive	inactive		inactive	inactive	inactive	inactive	inactive			inactive	inactive	inactive	inactive		inactive	61.6 µM (active) and inactive	inactive

Reference: PubChem BioAssay (Tox21)
